# Screens: PubChem, ICCB-Longwood Screening Facility, Harvard Medical School
# The sample as a whole holds a higher share of hits than the screen did.
# Sa growth 42C: S. aureus growth inhibition at 42 and 30 °C, primary screen, LtaS inhibitor project, RN4220, two temperatures | OD600, 20 h, 42 °C; active compounds read low | relative growth, % (concentration not given with the values) | hit rate 0.53% among 170,000 | AID 720641, 2013;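 active = relative growth at most 50% at the other temperature and 20+ points below 30 °C, or under 10% at both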
# Sa helicase inh: inhibitors of S. aureus replicative helicase, primary screen, biochemical, fluorescence unwinding readout; replicative DNA helicase (DnaC/DnaB), Staphylococcus aureus; purified S. aureus helicase, fluorescence unwinding assay; inhibition, % (no concentration beside the values); hit rate 0.05% among 120,000; AID 485395, 2010; in the data active = inhibition above about 25%, passing the limit was not always enough
# Numbers stand for hits; – = inactive; · = no result shown.
SMILES,Sa growth 42C,Sa helicase inh
O=Cc1c(O)c2ccccc2c2ccccc12,9.1,–
COc1ccc(-c2nc3ccc(C(=O)NCc4ccco4)cc3nc2-c2ccc(OC)c(OC)c2)cc1OC,–,·
NC(=O)N/N=C/c1ccc([N+](=O)[O-])o1,2.5,·
Cc1cccc2nc(-c3ccco3)c(Nc3ccc4c(c3)OCO4)n12,–,·
O=C(CCc1ccccc1)Nc1nnc(-c2ccccc2)o1,·,–
Cc1ccc(NC(=O)c2sc(=S)n3c2[nH]c(=O)c2ccccc23)c(C)c1,4.6,·
CNc1sc(C(=O)c2ccc(Cl)cc2)c(N)c1C(N)=O,–,–
Cc1onc(-c2ccccc2)c1C(=O)NC12CC3CC(CC(C3)C1)C2,–,–
CO[C@@]12[C@@H]3NC3CN1C1=C(C(=O)C(N)=C(C)C1=O)[C@@H]2COC(N)=O (stereo partly specified),0.2,·
CSc1c(-c2ccc(Cl)cc2)[nH]c2ccccc12,20.6,·
Cc1ccc(-c2[nH]c3ccccc3c2SCCN)cc1,·,–
CN(C)C(=O)c1cn(-c2ccccc2)nc1-c1cccs1,–,–
Cc1cc2ccccn2c1C(=O)Nc1ccccc1,–,–
Cc1ccc(-c2nc3cccc(C)n3c2Nc2ccc3c(c2)OCO3)o1,2.2,·
COc1ccc(N=Cc2ccncc2)cc1,–,–
COc1cc(C(=O)N2CCCN3C(=O)c4ccccc4C23)cc(OC)c1OC (stereo unspecified),–,·
Cc1ccc(Nc2c(-c3ccc(O)cc3)nc3cccc(C)n23)cc1,–,·
O=S(=O)(N=C1SCCS1)c1ccccc1,·,–
Cc1nc(-c2ccccn2)nc(SCC(=O)c2ccccc2)c1Cl,–,·
CC(C)(O)C1Cc2cc(/C=C/C(=O)O)c(O)cc2O1 (stereo unspecified),–,–
Cc1nc(COc2ccc(C(C)(C)C)cc2)[nH]c(=O)c1Cl,–,–
Clc1nnc(-c2ccccc2)c(-c2ccccc2)n1,-0.6,·
COc1cccc(OC)c1C(=O)N[C@@H]1C(=O)N2[C@@H]1SC(C)(C)[C@@H]2C(=O)O,-0.7,·
N#Cc1c(F)cccc1NC(=O)C1CCCCC1,–,·
CCCCC(=O)OC1=C(C(=O)c2ccccc2)N(CC)S(=O)(=O)c2ccccc21,–,·
SMILES,Sa growth 42C,Sa helicase inh
Oc1cccc2ccc(Nc3ccccn3)nc12,–,–
O=C(Oc1cccc2cccnc12)c1ccccc1F,0.8,–
NNc1nnc(-c2ccccc2)c(-c2ccccc2)n1,–,–
FC(F)(F)c1cccc(N=C=S)c1,-1.3,–
CN1CCC(N(C)Cc2csc(-c3ccc(Cl)cc3)n2)CC1,-0.3,–
CCNc1ncnc2c1cnn2-c1ccc(C)c(C)c1,–,–
CC12CC(C)(C)C(C#N)(C(N)=C1C#N)C(=C(C#N)C#N)N2 (stereo unspecified),–,–
O=C1CC(c2nc3ccccc3[nH]2)CN1c1cccc2ccccc12 (stereo unspecified),–,–
CC(C)(Oc1ccc(Cl)cc1)C(=O)Nc1nnc(C(F)(F)F)s1,-1.1,–
O=C(Nc1ccccc1)Nc1nnc(C(F)(F)F)s1,1.1,·
Cc1ccc2c(=O)cc(CSCC(=O)Nc3nnc(C)s3)[nH]c2c1,–,·
Cc1ccc(N)c(C(O)(C(F)(F)F)C(F)(F)F)c1,·,–
COc1ccc(C(=O)Nc2c(O)c3ccccc3oc2=O)cc1OC,–,–
CC(C)c1nc2ccccc2n1Cc1ccccc1Cl,–,–
CC1(CO)COC(COc2ccccc2)=N1 (stereo unspecified),–,–
O=C(c1ccco1)N1N=C(c2ccccc2)CC1c1cc2cc3c(cc2nc1Cl)OCCO3 (stereo unspecified),–,–
CC(C)(C)C(=O)NCc1ccc(-c2csnn2)cc1,–,·
O=C(Cc1ccccc1)N1CCN(c2ccc(N3CCCCC3)nn2)CC1,–,–
Fc1cccc(Cl)c1C=Nc1cccnc1,–,–
CCn1cc(CN(C)C(=S)Nc2sc3c(c2C(=O)OC)CCC(C)C3)c(C)n1 (stereo unspecified),–,–
Cc1cc(O)ccc1-n1c(=O)c2cc3c(=O)n(-c4ccc(O)cc4C)c(=O)c3cc2c1=O,–,–
COc1cc2nc(N(C)C)nc(N)c2cc1OC,–,44
Cc1ccc2cc(C(N)=O)c(=N)oc2c1,–,–
CCCN(Cc1cc2cccc(C)c2[nH]c1=O)S(=O)(=O)c1ccccc1,–,–
Cc1cc(C)c2c(=O)cc(CSCC(=O)Nc3nnc(C)s3)[nH]c2c1,-0.5,·
C=CCn1c(Cc2cccs2)nnc1SCc1c(Cl)cccc1Cl,–,–
